Tau fibril FP: inhibitors of human tau fibril formation; actives 0.39% (n = 280,000); AID 1468; Potency, µM (doses to about 57.7 µM), for the others: at the highest dose activity, negative = inhibition, actives largely listed as inhibitors; K18 P301L tau heparin fibrillization, Alexa594 FP, 6 h; P10636; also: potency is read from the fitted curve at half-maximal effect; % is scaled to controls: 0 for no effect and ±100 for the full control effect; nearly all actives have a fitted effect of over 55% in size
Target sequence (P10636 561-689 P618L limits assumed): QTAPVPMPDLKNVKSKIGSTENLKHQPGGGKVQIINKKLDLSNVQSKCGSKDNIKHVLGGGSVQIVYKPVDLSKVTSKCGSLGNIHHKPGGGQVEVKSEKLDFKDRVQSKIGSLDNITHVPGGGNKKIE
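Quantitative HTS format: compounds meet 15 uM recombinant K18 P301L tau and Alexa 594-tau tracer in 100 mM sodium acetate pH 7; 20 uM heparin triggers fibrillization at 37 C over 6 hr; FP gives the signal.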
Tau fluor cs: counter-screen for tau fibril formation inhibitors; actives 0.93% (n = 280,000); tau K18 P301L Alexa594 fluorescence, heparin fibrillization; Potency, µM (highest dose often 57.7 µM), for inactives: at the highest dose activity change, negative = decrease; AID 1463; also: potency is read from the fitted curve at half-maximal effect; % is scaled to controls: 0 for no effect and ±100 for the full control effect; nearly all actives have a fitted effect of over 55% in size
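Human K18 P301L tau (15 uM unlabeled plus 0.24 uM Alexa 594-labeled, final) in 100 mM sodium acetate pH 7 was mixed with compound and 20 uM heparin and incubated 6 hr at 37 C.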
Tau ThT inhib: tau fibrillization inhibition (ThT binding); actives 2.1% (n = 270,000); recombinant tau K18 P301L, heparin-induced fibrillization, ThT fluorescence; AID 1460; Potency, µM (titrated, usually from 57.4 µM), for the others: at the top dose activity, negative = inhibition, most hits filed as inhibitors; also: potency is read from the fitted curve at half-maximal effect; % is scaled to controls: 0 for no effect and ±100 for the full control effect; nearly all actives have a fitted effect of over 55% in size
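Fibril formation assay: tau K18 P301L at 15 uM with trace Alexa 594 label, heparin inducer 20 uM, pH 7 sodium acetate buffer, 37 C for 6 hr; endpoint ThT signal.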
LMNA splice mod: modulators of lamin A splicing | actives 0.01% (n = 200,000) | AID 1487 | HeLa LMNA splicing GFP/RFP minigene ratio, 48 h | Potency, µM (doses to about 46.1 µM), without a hit: at the top dose ratio change, negative = inhibition, hits mostly inhibitors; active = well fitted inhibition curve with a large enough effect in the signal ratio, with a control signal flat, not every such curve was filed as active; inconclusive = small, poorly fitted or top-dose-only effect, or effect the other way, or a change in a side signal; the % refers to the signal ratio; also: potency is read from the fitted curve at half-maximal effect; % is scaled to controls: 0 for no effect and ±100 for the full control effect
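S3 HeLa cells stably expressing lamin A-EGFP splicing minigene plus DsRed2, 600 cells/well, 48 h compound exposure at 37C. Laser-scanning cytometry; analysed as GFP (500-530 nm)/RFP (575-640 nm) total intensity ratio; 0.5% DMSO vehicle.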
KDM4E inh: JMJD2E (human) inhibition | JMJD2E catalytic domain, FDH-coupled NADH fluorescence (FDH is formaldehyde dehydrogenase) | Potency, µM (series often up to 57.1 µM), for the others: top-dose activity change, negative = inhibition, most hits filed as inhibitors | actives 1.6% (n = 230,000); active = well fitted inhibition curve with a large enough effect, not every such curve was filed as active; inconclusive = small, poorly fitted or top-dose-only effect, or another doubt; inactive = no such curve, though single readings can be large or run the other way;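 also: potency is read from the fitted curve at half-maximal effect; 0% = wells with enzyme and -100% = buffer wells without enzyme; nearly all actives have a fitted effect of over 50% in size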
Target sequence (B2RXH2 1-337 limits assumed): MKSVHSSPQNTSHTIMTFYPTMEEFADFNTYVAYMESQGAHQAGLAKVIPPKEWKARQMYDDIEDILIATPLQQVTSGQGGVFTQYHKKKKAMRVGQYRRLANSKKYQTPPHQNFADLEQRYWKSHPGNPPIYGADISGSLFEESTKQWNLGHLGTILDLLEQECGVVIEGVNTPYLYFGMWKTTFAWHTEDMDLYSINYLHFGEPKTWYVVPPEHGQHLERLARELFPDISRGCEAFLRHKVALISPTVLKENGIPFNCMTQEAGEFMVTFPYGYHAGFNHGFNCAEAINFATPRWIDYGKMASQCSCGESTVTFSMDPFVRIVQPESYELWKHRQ
CBFb-RUNX1 inh: CBF-beta/RUNX1 interaction disruption. Q01196+Q13951. AlphaScreen CBFb-His/RUNX1-biotin binding, biochemical. Potency, µM (series often up to 59.8 µM), for the others: at the highest dose activity, negative = inhibition, hits mostly inhibitors. 230,000 tested, under 10 active. AID 1477; also: % of control where 0% means no effect
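AlphaScreen binding: CBFb-His and RUNX1-biotin (30 nM each) preincubated 20 min, compound added for 15 min, then nickel and streptavidin beads for 90 min, all at room temperature. Disruption of the interaction by any mechanism counts as activity.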
The depositor's hits bear a star; ? = inconclusive; · = no result shown; ! = not confirmed by another sample; [ ] = dose if it differs, or a comment. Compounds with a hit are over-represented: about 3.2% of the library has one in this group of screens. Unless noted, calls follow the shape of the dose curve; as a rule, active = well fitted curve in the direction sought with a large enough effect; inconclusive = small, poorly fitted or top-dose-only effect, or another doubt; inactive = no such curve, though single readings can be large; an effect the other way counts as inactive or inconclusive.

SMILES	Tau fibril FP	Tau fluor cs	Tau ThT inhib	LMNA splice mod	KDM4E inh	CBFb-RUNX1 inh
CCCc1cc2c(c(=O)o1)C(O)C1OC1C2=O (centres undefined)	6.3%[11.6 µM]	?	?	·	·	3.3%[13.1 µM]
Cc1ccc(N)cc1O	·	·	·	·	·	-1.1%[21.7 µM]
CCCCN1C(=O)/C(=C/C=C2\N(C)c3ccccc3C2(C)C)SC1=S	?	-11.0%	6.31µM*	3.8%	-1.7%	-11.3%
CC(Cc1ccc(O)c(O)c1)(NN)C(=O)O (centres undefined)	?	-23.8%	14.1µM*	-1.3%	2.24µM*	·
COc1ccccc1N=C1SC(C(=O)Nc2cccc(Cl)c2Cl)C(N)=C1C(N)=O (centres undefined)	?	17.8µM*[quencher]	25.1µM*	·	-6.2%	-3.1%
C/C(=N/N=C/c1ccc(N(C)C)cc1)c1ccccc1	2.4%	?	8.91µM*	7.6%	-12.6%	5.0%
COC(=O)c1c(NC(=O)C2COc3ccccc3O2)sc2c1CCN(C(C)=O)C2 (centres undefined)	0.6%	11.4%	-10.0%	?	?	-0.4%
C/C(=N\Nc1cc(C)nc(-c2ccccc2O)n1)c1ccccc1O	?	10µM*[quencher]	?	·	?	0.3%
COc1cc(/C=C2\CC/C(=C\c3cc(OC)c(OC)c(OC)c3)C2=O)cc(OC)c1OC	-4.7%	3.2%	-16.6%	?	3.7%	-1.8%
CC/C(=C(\c1ccccc1)c1ccc(OCCN(C)C)cc1)c1ccccc1	6.9%	7.6%	?	?	20µM*!	-1.6%
CCCCC(=O)/C=C/n1c(=S)oc2ccccc21	?	-7.5%	14.1µM*	?	0.8%	4.0%
CCOC(=O)c1nc2sc(C)c(C)c2c(=O)[nH]1	-0.1%	8.8%	1.1%	2.3%	?	-0.9%
O=C(Nc1cc(C(=O)Nc2ccc(S(=O)(=O)O)cc2S(=O)(=O)O)cc(C(=O)Nc2ccc(S(=O)(=O)O)cc2S(=O)(=O)O)c1)Nc1cc(C(=O)Nc2ccc(S(=O)(=O)O)cc2S(=O)(=O)O)cc(C(=O)Nc2ccc(S(=O)(=O)O)cc2S(=O)(=O)O)c1	14.1µM*	-6.2%	?	?	?	1.3%
Cc1nn(-c2ccccc2)c(N)c1-c1ccccc1	8.2%	-1.6%	-5.5%	-7.0%[46 µM]	-0.2%	3.3%
COc1cccc(-n2c(SCC(=O)Nc3ccc4c(c3)OCO4)nc3c([nH]c4ccccc43)c2=O)c1	-4.1%	?	0.7%	9.2%[46 µM]	·	·
COc1cccc(NS(=O)(=O)c2ccc3[nH]cc(C(=O)NC4CC4)c(=O)c3c2)c1	-18.8%	-22.3%	13.4%	-14.5%	-1.8%	-1.6%
CC(=O)C1=C(C)NC(SCC(=O)c2ccc(F)cc2)=C(C#N)C1c1ccco1 (centres undefined)	-4.9%	?	15.8µM*	7.7%	-24.2%	-15.0%
COC(=O)c1cc(NC(=O)c2cccc(C(F)(F)F)c2)c(=O)oc1C/C=N/OCc1cccc(Cl)c1Cl	-5.3%	-26.5%	?	7.5%	20µM*	0.9%
CCC[C@@H]1CC2=CC(=O)CC[C@]2(C)[C@H]2CC[C@@]3(C)[C@@H](CC[C@@]34CCC(=O)O4)[C@H]12	·	·	·	·	·	7.5%
CN1CCN(C(=O)C2=C[C@H](c3csc4ccccc34)C[C@H](OCCCCO)O2)CC1	-5.6%	6.6%	-17.3%	·	22.4µM*	-5.5%
O=C(Nc1nnc(COc2ccccc2F)s1)Nc1ccccc1F	14.1µM*	?	·	·	-0.4%	2.5%
CC(C)(C)c1ccc(C(=O)Nc2ccc(NC(=O)c3ccc(Cl)c(Cl)c3)cc2)cc1	-15.2%	-7.7%	-5.7%	·	·	·
Cc1ccc2cc3cc(C(=O)N4CCN(c5ccccc5)CC4)oc3nc2c1	-8.6%	-13.7%	?	9.5%[46 µM]	·	·
CN(C)S(=O)(=O)c1cccc(NC(=S)Nc2cccc3cnccc23)c1	?	-29.2%	?	·	28.2µM*	?
